The source of these data is PubChem BioAssay AID504339 (National Center for Advancing Translational Sciences (NCATS), 2011).

Hit rate of the full screen: of about 390,000 compounds, about 17,000 (4.4%) were called active. Roughly 8% stayed inconclusive and do not appear here. What follows is part of a selection rich in actives, with near analogues and random picks from the rest. Unmarked numbers belong to inactive results. The call rests on the fitted dose curve; in most records, active means well fitted inhibition curve with a large enough effect; inconclusive means small, poorly fitted or top-dose-only effect; inactive means no such curve, though single readings can be large or run the other way.
On the % scale 0 is the no-effect control and ±100 the full control effect; potency means the concentration at half of the fitted maximal effect.

For the assay, the target named is Lysine-specific demethylase 4A (Homo sapiens) (UniProt O75164). Put plainly: qHTS Assay for Inhibitors of JMJD2A-Tudor Domain. Further: nearly all actives have a fitted effect of over 50% in size. Particulars: AlphaScreen JMJD2A-Tudor / H3K4me3 peptide binding; series mostly up to 114 µM; activity change, negative = inhibition: at the top concentration.
Chain of Lysine-specific demethylase 4A (Homo sapiens) (O75164 whole entry, looked up, the tested form may be a part): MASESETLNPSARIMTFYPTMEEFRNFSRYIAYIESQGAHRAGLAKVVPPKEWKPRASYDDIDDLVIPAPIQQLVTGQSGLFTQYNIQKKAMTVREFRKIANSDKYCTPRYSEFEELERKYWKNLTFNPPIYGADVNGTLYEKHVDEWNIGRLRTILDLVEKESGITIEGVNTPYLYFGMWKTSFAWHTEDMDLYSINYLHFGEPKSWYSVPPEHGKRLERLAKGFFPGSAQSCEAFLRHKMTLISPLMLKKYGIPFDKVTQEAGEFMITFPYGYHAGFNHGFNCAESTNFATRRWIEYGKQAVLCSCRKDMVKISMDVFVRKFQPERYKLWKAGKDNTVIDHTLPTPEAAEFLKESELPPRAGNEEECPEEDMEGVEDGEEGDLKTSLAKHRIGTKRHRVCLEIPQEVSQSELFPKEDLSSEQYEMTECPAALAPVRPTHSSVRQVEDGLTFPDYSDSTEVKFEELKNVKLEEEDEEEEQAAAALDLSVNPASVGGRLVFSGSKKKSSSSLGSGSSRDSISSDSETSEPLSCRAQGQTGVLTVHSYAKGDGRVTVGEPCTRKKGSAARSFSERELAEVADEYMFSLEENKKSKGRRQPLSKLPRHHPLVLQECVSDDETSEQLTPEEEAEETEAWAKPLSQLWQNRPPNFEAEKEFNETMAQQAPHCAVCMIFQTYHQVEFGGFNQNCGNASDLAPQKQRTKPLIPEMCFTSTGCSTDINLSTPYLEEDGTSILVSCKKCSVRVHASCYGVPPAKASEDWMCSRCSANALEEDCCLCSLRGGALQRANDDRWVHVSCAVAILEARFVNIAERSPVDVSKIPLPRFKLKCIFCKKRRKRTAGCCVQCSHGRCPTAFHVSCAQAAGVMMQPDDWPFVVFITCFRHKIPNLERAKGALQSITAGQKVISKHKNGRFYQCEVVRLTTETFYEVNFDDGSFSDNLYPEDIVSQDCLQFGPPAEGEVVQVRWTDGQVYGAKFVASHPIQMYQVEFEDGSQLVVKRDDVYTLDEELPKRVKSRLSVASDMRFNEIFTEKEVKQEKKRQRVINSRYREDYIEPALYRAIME
On to `Cc1ccc(OCCSc2nc(-c3cccs3)nc3cc(=O)[nH]n23)cc1Cl`, for which the “activity change, negative = inhibition” value is -29.2%.

Consider `CC(C)CC(=O)NC(=S)NNC(=O)c1cccc([N+](=O)[O-])c1`, for which the “activity change, negative = inhibition” value was -17.9%.

For the compound `O=C(CC(c1cccs1)N1Cc2ccccc2C1=O)Nc1ccc(F)cc1F` (configuration not stated), the “activity change, negative = inhibition” value was -31.7%.

On to `COC(=O)c1ccc(COc2ccc(/C=N/NC(=O)C(=O)Nc3ccc(OC)cc3)cc2OC)o1`, for which the “activity change, negative = inhibition” value was 10%.

For `O=C(CNc1ccc(F)cc1F)NC(=O)NCc1ccco1`, the “activity change, negative = inhibition” value was -32.2%.

As for `CCOc1ccc(CNC(=O)Cn2cc3c(n2)-c2c(oc(C(=O)N4CCCC4)c2C)CC3)cc1`, the “activity change, negative = inhibition” value is -14.7%.

For the compound `Cc1cccc(NC(=O)CSc2nc3c(oc4ccccc43)c(=O)n2-c2ccc(F)cc2)c1`, the “activity change, negative = inhibition” value is -0.727%.

As to `CCC(=O)N1CCc2cc(S(=O)(=O)NC(Cc3ccccc3)C(=O)NCc3ccccc3)ccc21` (configuration not stated), the Potency entry was “inactive”.

As to `CCc1nnc(NC(=O)c2nc3nccc(C)n3n2)s1`, the Potency was 35.5 µM (active).

On to `C#CCOCCOCCOCCNc1nc(N2CCN(C(=O)C([C@@H](C)O)n3cc([C@@H](N)CCCCN)nn3)CC2)nc(N2CCN(C(=O)[C@H](CCCCN)n3cc(CN)nn3)CC2)n1` (some centres not stated), for which the Potency was 79.4 µM (active).

As to `Cc1ccccc1C(=O)NCc1nc(-c2ccc(Cl)cc2)no1`, the “activity change, negative = inhibition” value is -14.9%.

For `O=C(CC(c1cccs1)N1Cc2ccccc2C1=O)Nc1ccc(F)c(F)c1` (configuration not stated), the “activity change, negative = inhibition” value was -6.41%.

In the case of `CC(Sc1nnnn1C1CCCCC1)C(=O)O` (configuration not stated), the Potency is 11.2 µM (active).

On to `O=C(CN1CCN(Cc2ccccc2)CC1)Nc1ccc(F)c(F)c1`, for which the Potency was 6.31 µM (active).

Consider `COc1ccc(-n2c(=O)c3sc4ccccc4c3n(CC(=O)Nc3cccc(C)c3)c2=O)cc1`, for which the “activity change, negative = inhibition” value was -7.95%.

As to `CC(=O)Oc1ccc(C(C)=O)c2c1OCCO2`, the “activity change, negative = inhibition” value is -12.2%.

`CNc1nc(=O)n(C2CCCO2)cc1C` (configuration not stated): the “activity change, negative = inhibition” value is -6.25%.

With `COc1ccc(-c2nnc(SCC(=O)NC3CCCCC3)o2)cc1OC`, the “activity change, negative = inhibition” value was -0.704%.

For `Cc1ccc(/C=N\n2c(-c3ccccc3)n[nH]c2=S)s1`, the Potency is 50.1 µM (active).

As to `Cn1cc(S(=O)(=O)N2CCCCCC2)cc1C(=O)N1CCN(c2ccc(F)cc2)CC1`, the “activity change, negative = inhibition” value was -32.9%.

For the compound `Cc1cccc(N2CCN(C(=O)c3cnc(N4CCCC4)nc3C)CC2)c1C`, the “activity change, negative = inhibition” value is -5.3%.

For `CCCCCCCCOC1OC(CO)C(O)C(O)C1NC(C)=O` (configuration not stated), the Potency was 79.4 µM (active).

For the compound `COc1ccc2cc(CNc3ccc(OC)c(OC)c3)c(=O)n(CC(=O)Nc3ccccc3F)c2c1`, the “activity change, negative = inhibition” value is -20.7%.

Turning to `C=CCOc1cccc(CNCc2cccnc2)c1`, the “activity change, negative = inhibition” value is -16.4%.

Take `Fc1cccc(-n2ncc3c2ncn2nc(-c4ccccc4Cl)nc32)c1`: the “activity change, negative = inhibition” value is -17.7%.

In the case of `CCOC(=O)c1nnn2c3ccccc3c(=O)n(C)c12`, the “activity change, negative = inhibition” value is -7.58%.

With `O=C(COC(=O)c1ccccc1F)Nc1cc(S(=O)(=O)N2CCOCC2)ccc1N1CCCC1`, the “activity change, negative = inhibition” value is -19.7%.

With `COC(=O)c1cnc(Nc2cc(C)ccc2OC)c2ccccc12`, the “activity change, negative = inhibition” value is 61.9%.

Take `Cc1nc([N+](=O)[O-])cn1CC(=O)Nc1ccc2c(c1)OCO2`: the “activity change, negative = inhibition” value was -9.8%.

Turning to `CCOc1ccccc1CNCc1c(C(=O)O)c(C)n(Cc2ccc(C)cc2)c1C`, the “activity change, negative = inhibition” value is -13.4%.

With `O=C(Nc1ccc(OC(F)(F)F)cc1)C1CCCN(S(=O)(=O)c2ccc(Br)s2)C1` (configuration not stated), the “activity change, negative = inhibition” value is -1.71%.

Turning to `COc1cc(CNCc2cccs2)cc(Br)c1OC`, the “activity change, negative = inhibition” value was -0.752%.

Take `C/C(=N\Nc1cccc(C(=O)O)c1)c1ccc2c(c1)Nc1ccccc1S2`: the Potency is 56.2 µM (active).

Regarding `CCN(C(=O)Cn1cc(S(=O)(=O)N2CCN(c3ccccc3F)CC2)c2ccccc2c1=O)c1ccc(C)c(C)c1`, the “activity change, negative = inhibition” value was -16.1%.

As to `O=C(c1ccc(S(=O)(=O)NCc2ccco2)cc1)N1CCN(c2ccccc2)CC1`, the “activity change, negative = inhibition” value was -30.3%.

With `COc1ccc(-c2nn(CC(=O)Nc3ccccc3F)c3c2cnc2ccc(F)cc23)cc1`, the “activity change, negative = inhibition” value is -7.67%.

Turning to `Cc1cc(=O)n(C)c(=O)n1CCCNc1ccccc1`, the Potency was 7.94 µM (active).

Consider `COc1ccc(CCNC2=C(Cl)C(=O)N(Cc3ccccc3)C2=O)cc1OC`, for which the “activity change, negative = inhibition” value is 56.2%.

`O=C(O)c1ccc2c(c1)N(Cc1ccc(F)cc1)C(=O)c1ccccc1S2=O` (configuration not stated): the “activity change, negative = inhibition” value was -20.8%.

With `CC1CCN(c2ccc(C(=O)Nc3nnc(C4CC4)s3)cc2[N+](=O)[O-])CC1`, the “activity change, negative = inhibition” value is -29.4%.

As for `Cc1ccc(Nc2ccc3cc(S(=O)(=O)N4CCCCC4)ccc3n2)cc1F`, the “activity change, negative = inhibition” value is 48.7%.

On to `Cc1cccc(CNC(=O)c2cnc3sc(N4CCCCC4)nn3c2=O)c1`, for which the “activity change, negative = inhibition” value was -12.3%.

For the compound `C/C=C(\C)C(=O)N1CC2(CC(c3cccc(NC(=O)CCCCC)c3)=NO2)C[C@@H]1C(N)=O` (some centres not stated), the “activity change, negative = inhibition” value was -18.7%.

`COc1ccccc1CN1CCN(Cc2cc(OC)c(OC)cc2OC)CC1`: the Potency is 7.08 µM (active).

As to `COc1ccc(CCNC(=O)CCCn2c(=O)c3ccccc3n(Cc3ccc(C)cc3)c2=O)cc1OC`, the “activity change, negative = inhibition” value was 6.14%.

Turning to `CSCCC(C(=O)NC1=NCCS1)N1C(=O)c2ccccc2C1=O` (configuration not stated), the Potency was 79.4 µM (active).

As for `COc1ccc(N2CCN(C(=O)CSc3nnc4ncccn34)CC2)cc1`, the “activity change, negative = inhibition” value was -19.9%.
